# Reference: PubChem BioAssay (EPA / NIEHS)
# Results filed as inconclusive are left out. Active and inactive are the calls of the source. The calls were made as follows: active = hit-call score of the fitted dose curve at least 0.9, where 1 is the maximum; inconclusive = response in the unintended direction; inactive = score below 0.9.
# Key:
# [1] = target: mouse Cholecystokinin, CCK2 Receptor (CCKB), Cckbr (gene 12426) (UniProt P56481); assay: NVS_GPCR_mCKKBCentral: NovaScreen (NVS) G Protein-Coupled Receptor Assay for mouse Cholecystokinin, CCK2 Receptor (CCKB) (AID 2283293)
# In short: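 Mouse forebrain membrane preparation incubated 2 h with chemical and radioligand; bound radioactivity counted after filtration. Single-concentration duplicate screen at 25 uM, then concentration series to 50 uM max for hits, DMSO as baseline.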
# [2] = target: rat Adrenergic Receptor, Beta (Adrb), Non-selective Binding, Adrb1 (gene 24925) (UniProt P18090); assay: NVS_GPCR_rAdrb_NonSelective: NovaScreen (NVS) G Protein-Coupled Receptor Assay for rat Adrenergic Receptor, Beta (Adrb), Non-selective Binding (AID 2283298)
# In short: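 Rat cortical membranes incubated 1 h with beta-adrenergic radioligand and test chemical; bound ligand measured by filtration and scintillation counting. Screen at 25 uM duplicate, then concentration series with 50 uM maximum; loss of signal versus DMSO.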
# [3] = target: rat Neurokinin-1 Receptor (NK1), Tacr1 (gene 24807) (UniProt P14600); assay: NVS_GPCR_rNK1: NovaScreen (NVS) G Protein-Coupled Receptor Assay for rat Neurokinin-1 Receptor (NK1) (AID 2283309)
# In short: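 Competitive radioligand binding to NK1 in rat submaxillary membranes, 1 h incubation, filtration and scintillation read-out. Compounds first screened at 25 uM in duplicate, then concentration-response for actives; signal loss relative to DMSO.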
# [4] = target: rat Serotonin, 5-Hydroxytryptamine Receptor (5HT), Non-Selective Binding, Htr1a (gene 24473) (UniProt P19327); assay: NVS_GPCR_r5HT_NonSelective: NovaScreen (NVS) G Protein-Coupled Receptor Assay for rat Serotonin, 5-Hydroxytryptamine Receptor (5HT), Non-Selective Binding (AID 2283295)
# In short: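 Rat cortex membrane preparation incubated 1 h with radioligand and test chemical; bound radioactivity counted after filtration. Screening began in duplicate at 25 uM with concentration-series follow-up; fitting relative to DMSO.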
# Adra2b (gene 24174) = Adra2b (gene 24174) (UniProt P19328); assay: NVS_GPCR_rmAdra2B: NovaScreen (NVS) G Protein-Coupled Receptor Assay for hybird cells Adrenergic, Alpha 2B Receptor (Adra2B) (AID 2283306)
# In short: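 Compounds screened first at 25 uM in duplicate, with actives followed up in concentration-response; specific radioligand displacement from hybrid neuroglioma/blastoma cell membrane preparations measured by filter scintillation counting after 1 h, normalized to DMSO.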
# [5] = target: rat Opioid Receptor, Non-selective Sodium (Na+) Binding, Oprm1 (gene 25601) (UniProt P33535); assay: NVS_GPCR_rOpiate_NonSelectiveNa: NovaScreen (NVS) G Protein-Coupled Receptor Assay for rat Opioid Receptor, Non-selective Sodium (Na+) Binding (AID 2283311)
# In short: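 Filtration radioligand binding on rat forebrain membrane preparations, read 1.5 h after dosing. Single-concentration 25 µM primary screen in duplicate, followed by singleton concentration series to 50 µM max for actives; DMSO baseline.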
# [6] = target: rat Vasopressin 1 Receptor (V1), Avpr1a (gene 25107) (UniProt P30560); assay: NVS_GPCR_rV1: NovaScreen (NVS) G Protein-Coupled Receptor Assay for rat Vasopressin 1 Receptor (V1) (AID 2283316)
# In short: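 Concentration-response up to 50 uM for chemicals passing a threshold such as 30% inhibition in an initial duplicate 25 uM screen. Displacement of radioligand from rat liver membranes measured after 1.5 h by filtration and scintillation.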
# [7] = target: human Neonicotinoid receptor (NNR), CHRNA2 (gene 1135) (UniProt Q15822); assay: NVS_LGIC_hNNR_NBungSens: NovaScreen (NVS) Ligand-Gated Ion Channel Assay for human Neonicotinoid receptor (NNR) (AID 2283313)
# In short: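 Compounds first screened in duplicate at 25 uM, then actives re-tested in single-replicate dose series up to 50 uM. Binding measured as displacement of specific radioligand from neuroblastoma membrane receptors after 2 h, scintillation read on filters.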
# [8] = target: rat Neonicotinoid receptor (NNR), Chrna7 (gene 25302) (UniProt Q05941); assay: NVS_LGIC_rNNR_BungSens: NovaScreen (NVS) Ligand-Gated Ion Channel Assay for rat Neonicotinoid receptor (NNR) (AID 2283315)
# In short: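 Rat cortical membrane preparation incubated 2.5 h with tritiated or iodinated radioligand and test chemical. Bound radioactivity was filtered and counted by scintillation, and displacement was analysed against DMSO.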
# [9] = target: rat Corticotropin Releasing Factor Receptor (CRF), Crhr1 (gene 58959) (UniProt P35353); assay: NVS_GPCR_rCRF: NovaScreen (NVS) G Protein-Coupled Receptor Assay for rat Corticotropin Releasing Factor Receptor (CRF) (AID 2283300)
# In short: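 Single-concentration (25 uM, duplicate) radioligand binding on rat cortical membrane preparations, counted by scintillation after 2 h. Activity scored as signal loss relative to DMSO negative control.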
# [10] = target: rat Gamma-Aminobutyric Acid Type B Receptor (GABBR), Gabbr1 (gene 81657) (UniProt Q9Z0U4); assay: NVS_GPCR_rGABBR: NovaScreen (NVS) G Protein-Coupled Receptor Assay for rat Gamma-Aminobutyric Acid Type B Receptor (GABBR) (AID 2283301)
# In short: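 Rat cortical membrane preparation, competitive radioligand binding for 1 h with filtration and scintillation readout. Actives from duplicate single-point 25 uM screening proceeded to concentration series with 50 uM top concentration.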
# [11] = target: rat Neurotensin Receptor (NTS), Ntsr1 (gene 366274) (UniProt P20789); assay: NVS_GPCR_rNTS: NovaScreen (NVS) G Protein-Coupled Receptor Assay for rat Neurotensin Receptor (NTS) (AID 2283308)
# In short: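 Single-point duplicates at 25 uM, then concentration series to 50 uM max for hits, measured radioligand displacement on rat forebrain membrane preparations. Bound label counted by filtration scintillation at 1 h; signal loss relative to DMSO fitted.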
# [12] = target: guinea pig Serotonin, 5-Hydroxytryptamine Receptor 4 (5HT4), HTR4 (gene 100135548) (UniProt O70528); assay: NVS_GPCR_g5HT4: NovaScreen (NVS) G Protein-Coupled Receptor Assay for guinea pig Serotonin, 5-Hydroxytryptamine Receptor 4 (5HT4) (AID 2283294)
# In short: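 Compounds first screened in duplicate at 25 uM, actives followed up in concentration series. Binding measured as displacement of specific radioligand from guinea pig striatal membranes, 1 h, filter-based scintillation read-out versus DMSO baseline.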
# [13] = target: rat Neurokinin-3 Receptor (NK3), Tacr3 (gene 24808) (UniProt P16177); assay: NVS_GPCR_rNK3: NovaScreen (NVS) G Protein-Coupled Receptor Assay for rat Neurokinin-3 Receptor (NK3) (AID 2283310)
# In short: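 Filter-based radioligand displacement on rat cortex membrane preparations, read by scintillation 2 h post-dose. Chemicals first tested in duplicate at 25 uM; actives followed up in concentration series with a 50 uM maximum.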
# [14] = test system: rat Adrenergic, Alpha 1B Receptor (Adra1B), gene 24173; assay: NVS_GPCR_rAdra1B: NovaScreen (NVS) G Protein-Coupled Receptor Assay for rat Adrenergic, Alpha 1B Receptor (Adra1B) (AID 2283297)
# In short: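 Filter-binding radioligand competition on membranes from rat liver, read after 1 h by scintillation counting. Single-concentration duplicate screen at 25 uM, followed by concentration-response on actives, normalised to DMSO.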
# [15] = target: rat Adrenergic Receptor, Alpha 2 (Adra2), Non-selective Binding, Adra2a (gene 25083) (UniProt P22909); assay: NVS_GPCR_rAdra2_NonSelective: NovaScreen (NVS) G Protein-Coupled Receptor Assay for rat Adrenergic Receptor, Alpha 2 (Adra2), Non-selective Binding (AID 2283299)
# In short: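 Filter-based scintillation counting of radioligand binding to rat cortical membrane receptors, measured 1.25 hours post-dosing; loss of signal versus DMSO indicates displacement. Initial single-concentration duplicate at 25 uM, then concentration series.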
# [16] = target: Metabotropic glutamate receptor 1 (Rattus norvegicus) (UniProt P23385); assay: NVS_GPCR_rmMGluR1: NovaScreen (NVS) G Protein-Coupled Receptor Assay for rat Glutamate Metabotropic Receptor 1 (MGluR1) (AID 2283305)
# In short: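 Binding to native receptor from rat cerebellum extract, measured as displacement of a radioligand (scintillation counting, filter separation) after 1 hour. Compounds tested at 25 uM in duplicate, then titrated to a 50 uM maximum.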
# [17] = target: rat Somatostatin Receptor (SST), Sstr1 (gene 25033) (UniProt P28646); assay: NVS_GPCR_rSST: NovaScreen (NVS) G Protein-Coupled Receptor Assay for rat Somatostatin Receptor (SST) (AID 2283314)
# In short: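 Single-concentration duplicate screen (25 uM), then concentration-response up to 50 uM for chemicals passing a threshold such as 30% inhibition. Membranes came from rat forebrain. Binding was measured 1 h post-dose by filter radiodetection and scintillation, relative to DMSO.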
# Sequence of rat Neurotensin Receptor (NTS), Ntsr1 (gene 366274) (P20789 whole entry, looked up): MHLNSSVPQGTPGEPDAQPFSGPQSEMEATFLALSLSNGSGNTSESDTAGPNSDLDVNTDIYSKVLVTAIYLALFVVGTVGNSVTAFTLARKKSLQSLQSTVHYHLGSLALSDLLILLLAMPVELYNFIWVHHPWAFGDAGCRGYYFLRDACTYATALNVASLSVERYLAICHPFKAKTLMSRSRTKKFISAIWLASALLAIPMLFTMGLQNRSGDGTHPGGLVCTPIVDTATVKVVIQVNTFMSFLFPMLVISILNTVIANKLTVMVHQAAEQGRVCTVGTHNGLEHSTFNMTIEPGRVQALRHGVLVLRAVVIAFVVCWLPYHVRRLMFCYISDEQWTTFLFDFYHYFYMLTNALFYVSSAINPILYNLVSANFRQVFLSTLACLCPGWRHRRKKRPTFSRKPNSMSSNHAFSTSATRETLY
# Sequence of rat Neonicotinoid receptor (NNR), Chrna7 (gene 25302) (Q05941 whole entry, looked up): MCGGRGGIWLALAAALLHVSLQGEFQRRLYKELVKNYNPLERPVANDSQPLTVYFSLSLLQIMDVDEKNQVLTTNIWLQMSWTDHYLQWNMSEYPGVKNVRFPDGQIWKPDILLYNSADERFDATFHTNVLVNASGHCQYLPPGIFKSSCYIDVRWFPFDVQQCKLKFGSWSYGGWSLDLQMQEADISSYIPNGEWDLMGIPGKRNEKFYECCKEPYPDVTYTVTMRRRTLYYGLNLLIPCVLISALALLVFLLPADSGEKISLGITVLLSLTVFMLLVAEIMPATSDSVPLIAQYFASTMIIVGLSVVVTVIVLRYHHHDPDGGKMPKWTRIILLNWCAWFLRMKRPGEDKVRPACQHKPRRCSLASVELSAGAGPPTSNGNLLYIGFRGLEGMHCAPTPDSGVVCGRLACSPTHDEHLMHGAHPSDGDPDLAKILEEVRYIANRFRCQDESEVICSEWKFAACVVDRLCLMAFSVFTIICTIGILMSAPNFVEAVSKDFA
# Sequence of rat Vasopressin 1 Receptor (V1), Avpr1a (gene 25107) (P30560 whole entry, looked up): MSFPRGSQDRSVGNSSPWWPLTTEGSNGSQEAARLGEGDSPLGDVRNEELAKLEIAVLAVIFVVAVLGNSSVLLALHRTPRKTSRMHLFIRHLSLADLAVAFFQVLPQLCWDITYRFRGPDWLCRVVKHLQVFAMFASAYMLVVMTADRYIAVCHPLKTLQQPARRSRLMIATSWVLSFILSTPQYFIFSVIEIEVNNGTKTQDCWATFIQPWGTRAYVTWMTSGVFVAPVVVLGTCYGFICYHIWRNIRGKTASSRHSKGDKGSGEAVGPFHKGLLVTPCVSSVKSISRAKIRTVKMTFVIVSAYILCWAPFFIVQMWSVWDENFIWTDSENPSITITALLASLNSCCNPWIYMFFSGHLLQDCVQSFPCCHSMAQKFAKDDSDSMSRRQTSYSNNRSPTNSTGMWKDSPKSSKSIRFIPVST
# Sequence of rat Neurokinin-1 Receptor (NK1), Tacr1 (gene 24807) (P14600 whole entry, looked up): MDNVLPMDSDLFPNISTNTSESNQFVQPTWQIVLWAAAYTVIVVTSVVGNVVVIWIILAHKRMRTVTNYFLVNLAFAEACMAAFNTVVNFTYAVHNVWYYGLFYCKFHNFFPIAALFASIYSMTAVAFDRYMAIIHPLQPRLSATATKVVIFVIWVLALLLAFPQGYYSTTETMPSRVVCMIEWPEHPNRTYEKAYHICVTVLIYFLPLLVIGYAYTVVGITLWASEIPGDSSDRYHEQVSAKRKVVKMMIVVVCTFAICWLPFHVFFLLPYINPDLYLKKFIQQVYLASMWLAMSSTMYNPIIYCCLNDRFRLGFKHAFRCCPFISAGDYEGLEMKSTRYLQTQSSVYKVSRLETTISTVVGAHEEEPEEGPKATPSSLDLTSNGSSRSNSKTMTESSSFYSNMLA
# Sequence of mouse Cholecystokinin, CCK2 Receptor (CCKB), Cckbr (gene 12426) (P56481 whole entry, looked up): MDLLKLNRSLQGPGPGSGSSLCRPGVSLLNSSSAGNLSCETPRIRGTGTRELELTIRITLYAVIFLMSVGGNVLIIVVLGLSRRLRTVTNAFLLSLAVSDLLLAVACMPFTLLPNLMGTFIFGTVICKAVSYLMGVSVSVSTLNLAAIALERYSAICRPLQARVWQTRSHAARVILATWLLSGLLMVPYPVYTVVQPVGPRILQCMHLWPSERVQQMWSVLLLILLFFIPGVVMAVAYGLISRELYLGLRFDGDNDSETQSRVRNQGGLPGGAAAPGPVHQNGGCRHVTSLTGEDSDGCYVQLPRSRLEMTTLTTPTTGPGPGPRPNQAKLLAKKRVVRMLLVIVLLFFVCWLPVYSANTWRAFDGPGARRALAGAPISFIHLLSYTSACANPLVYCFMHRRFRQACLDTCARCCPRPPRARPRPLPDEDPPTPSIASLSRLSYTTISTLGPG
# Sequence of rat Somatostatin Receptor (SST), Sstr1 (gene 25033) (P28646 whole entry, looked up): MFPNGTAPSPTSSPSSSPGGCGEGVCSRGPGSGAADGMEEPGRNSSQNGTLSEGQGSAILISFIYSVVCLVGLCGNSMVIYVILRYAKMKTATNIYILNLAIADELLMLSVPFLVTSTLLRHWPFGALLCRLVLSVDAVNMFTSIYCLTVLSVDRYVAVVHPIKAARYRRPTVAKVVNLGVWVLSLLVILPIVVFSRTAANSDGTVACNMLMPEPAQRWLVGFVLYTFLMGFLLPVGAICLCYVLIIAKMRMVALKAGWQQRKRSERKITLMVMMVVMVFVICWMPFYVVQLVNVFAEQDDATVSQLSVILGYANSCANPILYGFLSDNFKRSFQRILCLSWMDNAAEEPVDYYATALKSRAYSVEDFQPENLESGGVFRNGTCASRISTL
# Sequence of rat Opioid Receptor, Non-selective Sodium (Na+) Binding, Oprm1 (gene 25601) (P33535 whole entry, looked up): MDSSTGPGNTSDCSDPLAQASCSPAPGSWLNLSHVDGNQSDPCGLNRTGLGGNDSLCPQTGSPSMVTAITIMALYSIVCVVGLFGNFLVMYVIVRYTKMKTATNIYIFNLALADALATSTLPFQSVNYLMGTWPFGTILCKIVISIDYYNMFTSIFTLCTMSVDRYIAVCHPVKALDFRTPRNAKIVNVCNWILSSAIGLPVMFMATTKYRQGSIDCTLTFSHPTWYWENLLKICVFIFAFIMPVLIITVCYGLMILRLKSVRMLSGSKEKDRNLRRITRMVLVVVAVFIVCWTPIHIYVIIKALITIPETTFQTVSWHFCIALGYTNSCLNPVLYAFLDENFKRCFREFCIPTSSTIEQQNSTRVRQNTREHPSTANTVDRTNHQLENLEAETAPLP
# Sequence of rat Corticotropin Releasing Factor Receptor (CRF), Crhr1 (gene 58959) (P35353 whole entry, looked up): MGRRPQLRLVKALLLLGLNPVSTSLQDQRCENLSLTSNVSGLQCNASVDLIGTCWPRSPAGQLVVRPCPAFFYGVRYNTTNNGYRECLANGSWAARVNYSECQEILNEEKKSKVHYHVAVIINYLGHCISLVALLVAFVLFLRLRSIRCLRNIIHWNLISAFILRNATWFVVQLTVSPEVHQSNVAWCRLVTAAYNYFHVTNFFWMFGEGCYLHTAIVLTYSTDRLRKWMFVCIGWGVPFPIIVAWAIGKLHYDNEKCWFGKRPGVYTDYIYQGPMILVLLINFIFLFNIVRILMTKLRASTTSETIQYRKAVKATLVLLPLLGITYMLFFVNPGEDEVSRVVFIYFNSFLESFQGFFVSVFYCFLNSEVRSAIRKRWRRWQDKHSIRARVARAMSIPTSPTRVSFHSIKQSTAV
# Sequence of rat Adrenergic Receptor, Beta (Adrb), Non-selective Binding, Adrb1 (gene 24925) (P18090 whole entry, looked up): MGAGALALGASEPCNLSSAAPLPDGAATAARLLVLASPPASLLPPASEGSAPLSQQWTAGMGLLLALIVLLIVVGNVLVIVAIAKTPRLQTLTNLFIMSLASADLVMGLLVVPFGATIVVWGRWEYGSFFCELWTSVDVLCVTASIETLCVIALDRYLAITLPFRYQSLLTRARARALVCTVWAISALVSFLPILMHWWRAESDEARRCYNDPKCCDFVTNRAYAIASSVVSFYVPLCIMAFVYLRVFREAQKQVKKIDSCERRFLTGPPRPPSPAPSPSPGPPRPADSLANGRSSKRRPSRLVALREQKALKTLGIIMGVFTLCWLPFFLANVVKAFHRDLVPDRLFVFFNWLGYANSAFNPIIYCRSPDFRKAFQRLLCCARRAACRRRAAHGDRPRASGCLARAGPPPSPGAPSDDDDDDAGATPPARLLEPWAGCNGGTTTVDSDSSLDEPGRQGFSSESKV
# Sequence of Adra2b (gene 24174) (P19328 whole entry, looked up): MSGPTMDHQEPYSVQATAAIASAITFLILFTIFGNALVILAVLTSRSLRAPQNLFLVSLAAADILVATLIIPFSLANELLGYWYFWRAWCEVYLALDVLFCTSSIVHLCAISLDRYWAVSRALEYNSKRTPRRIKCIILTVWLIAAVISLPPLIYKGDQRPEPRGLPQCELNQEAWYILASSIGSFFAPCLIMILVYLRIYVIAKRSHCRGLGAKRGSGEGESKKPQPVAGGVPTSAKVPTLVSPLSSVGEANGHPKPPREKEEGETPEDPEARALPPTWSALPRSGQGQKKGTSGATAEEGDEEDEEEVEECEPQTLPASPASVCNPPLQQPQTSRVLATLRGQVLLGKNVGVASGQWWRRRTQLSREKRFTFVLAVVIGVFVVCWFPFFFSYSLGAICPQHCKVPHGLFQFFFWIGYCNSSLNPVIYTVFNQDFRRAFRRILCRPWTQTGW
# Sequence of guinea pig Serotonin, 5-Hydroxytryptamine Receptor 4 (5HT4), HTR4 (gene 100135548) (O70528 whole entry, looked up): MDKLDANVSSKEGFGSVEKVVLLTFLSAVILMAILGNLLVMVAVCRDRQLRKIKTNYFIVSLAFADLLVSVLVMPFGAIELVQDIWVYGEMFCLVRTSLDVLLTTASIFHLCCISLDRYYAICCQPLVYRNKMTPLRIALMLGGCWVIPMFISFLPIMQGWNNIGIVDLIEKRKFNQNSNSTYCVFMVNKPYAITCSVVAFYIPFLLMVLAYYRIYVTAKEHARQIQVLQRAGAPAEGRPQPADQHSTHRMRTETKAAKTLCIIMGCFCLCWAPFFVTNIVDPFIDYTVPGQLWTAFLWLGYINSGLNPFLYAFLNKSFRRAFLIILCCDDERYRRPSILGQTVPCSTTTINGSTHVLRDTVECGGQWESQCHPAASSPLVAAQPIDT
compound,measurement,setting,value
FC(F)C(F)(F)OCC(Cn1cncn1)c1ccc(Cl)cc1Cl (stereo not given),AC50,[1],10.3 µM (active)
same,outcome,[2],inactive
same,outcome,[3],inactive
CCOC(=O)COc1cc(-c2nn(C)c(OC(F)F)c2Cl)c(F)cc1Cl,outcome,[4],inactive
COc1ccc(C(=CC(=O)N2CCOCC2)c2ccc(Cl)cc2)cc1OC,AC50,Adra2b (gene 24174),11.7 µM (active)
same,outcome,[3],inactive
same,outcome,[5],inactive
same,AC50,[6],6.22 µM (active)
C[N+]1(C)CCCCC1,AC50,[7],11.2 µM (active)
same,AC50,[8],6.52 µM (active)
Cc1cc(C2CC2)nc(Nc2ccccc2)n1,outcome,[9],inactive
same,outcome,[10],inactive
C=C(C)[C@H]1Cc2c(ccc3c2O[C@@H]2COc4cc(OC)c(OC)cc4[C@@H]2C3=O)O1,outcome,[11],inactive
CCCCSP(=O)(SCCCC)SCCCC,outcome,[1],inactive
same,outcome,[11],inactive
CCOP(=S)(OCC)Oc1ccc([N+](=O)[O-])cc1,outcome,[5],inactive
COc1cccc(C(=O)NN(C(=O)c2cc(C)cc(C)c2)C(C)(C)C)c1C,AC50,[6],0.491 µM (active)
CCOP(=S)(OCC)Oc1cc(C)nc(C(C)C)n1,outcome,[11],inactive
CCCOCC(=Nc1ccc(Cl)cc1C(F)(F)F)n1ccnc1,outcome,[12],inactive
same,outcome,[3],inactive
same,outcome,[13],inactive
CC[C@H](C)[C@H]1O[C@]2(C=C[C@@H]1C)C[C@@H]1C[C@@H](C/C=C(\C)[C@@H](O[C@H]3C[C@H](OC)[C@@H](O[C@H]4C[C@H](OC)[C@@H](NC)[C@H](C)O4)[C@H](C)O3)[C@@H](C)/C=C/C=C3\CO[C@@H]4[C@H](O)C(C)=C[C@@H](C(=O)O1)[C@]34O)O2,AC50,[1],15.4 µM (active)
same,AC50,[12],21.4 µM (active)
same,AC50,[14],33.1 µM (active)
same,outcome,[2],inactive
same,AC50,[15],11.5 µM (active)
same,AC50,[16],12.7 µM (active)
same,AC50,Adra2b (gene 24174),34.8 µM (active)
same,AC50,[3],30.6 µM (active)
same,AC50,[17],2.49 µM (active)
Cc1ccn2nc(S(=O)(=O)Nc3c(F)cccc3F)nc2n1,outcome,[8],inactive
CC(C)=CC1C(C(=O)OCN2C(=O)C3=C(CCCC3)C2=O)C1(C)C (stereo not given),outcome,[9],inactive
same,outcome,[17],inactive
CCCOc1nn(C(=O)NS(=O)(=O)c2ccccc2C(=O)OC)c(=O)n1C,outcome,[8],inactive
CON=C(C(=O)OC)c1ccccc1CON=C(C)c1cccc(C(F)(F)F)c1,AC50,[6],11.1 µM (active)
